Experimental data as given in PubChem BioAssay (EPA / NIEHS).
Calls of active or inactive are those of the source. The calls were made as follows: active = hit-call score of the fitted dose curve at least 0.9, where 1 is the maximum; inactive = score below 0.9.

Key:
Conditions in all cases: mRNA level, 48 h; actives raise or lower the signal
[1] = read-out: cysteine-aspartic acid protease (CASP8), CASP8 (gene 841); experiment: LTEA_HepaRG_CASP8: Life Technologies and Expression Analysis (LTEA) Assay for cysteine-aspartic acid protease (CASP8) using HepaRG (AID 2283480)
Method in brief: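 Differentiated HepaRG cells in serum-free induction medium, 48 h exposure, eight-point half-log series from 100 uM in 0.5% DMSO, duplicates. CASP8 mRNA by qRT-PCR, normalized to ACTB, GAPDH, POLR2A; bidirectional fit versus DMSO.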

[2] = read-out: Cytochrome P450 (CYP2B6), CYP2B6 (gene 1555); experiment: LTEA_HepaRG_CYP2B6: Life Technologies and Expression Analysis (LTEA) Assay for Cytochrome P450 (CYP2B6) using HepaRG (AID 2283481)
Method in brief: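 CYP2B6 transcript level quantified by qRT-PCR against three housekeeping genes, fitted bidirectionally relative to DMSO. HepaRG cultures received chemicals for 48 h, 8-point half-log series from 100 uM in 0.5% DMSO, duplicate wells, serum-free induction medium.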

[3] = read-out: Cytochrome P450 2C19 (Homo sapiens) (UniProt P33261); experiment: LTEA_HepaRG_CYP2C19: Life Technologies and Expression Analysis (LTEA) Assay for CYP2C19 using HepaRG (AID 2283482)
Description: (§1) LTEA_HepaRG is a cell based, multiplexed-readout assay that uses HepaRG, a human liver cell line, with measurements taken at 48 hours after chemical dosing on a 96-well plate.LTEA_HepaRG_CYP2C19 is one of 102 assay component(s) measured in the LTEA HepaRG cell culture assay. It is a marker of NR mediated metabolism.Data from the assay component LTEA_HepaRG_CYP2C19 was analyzed into 1 endpoint. This assay endpoint, LTEA_HepaRG_CYP2C19, was analyzed with bidirectional fitting relative to DMSO as the negative control and baseline of activity. Using a type of inducible reporter, measures of mRNA induction for gain or loss-of-signal activity can be used to understand regulation of transcription factor activity. To generalize the intended target to other relatable targets, this assay endpoint is annotated to the cyp intended target family, where the subfamily is xenobiotic metabolism.
(§2) A total of 1060 chemcials from the ToxCast library were tested in eight-point concentration-response experiments. Cell culture and cytotoxicity assays were conducted at Thermo Fisher Scientific's Custom Services facility (Madison, WI). […] Fluidigm's 96.96 Dynamic ArrayTM (Fluidigm, Amsterdam, the Netherlands) technology was used for gene expression analyses by quantitative reverse transcription polymerase chain reaction (qRT-PCR, performed by Quintiles/Expression Analysis, Durham, NC)89. […]

[4] = read-out: CYP2C8 (gene 1558); experiment: LTEA_HepaRG_CYP2C8: Life Technologies and Expression Analysis (LTEA) Assay for CYP2C8 using HepaRG (AID 2283483)
Method in brief: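 Differentiated HepaRG cells in serum-free induction medium exposed 48 h in duplicate to 8 half-log concentrations from 100 uM in 0.5% DMSO. CYP2C8 mRNA by qRT-PCR normalized to ACTB, GAPDH, POLR2A; bidirectional fit versus DMSO.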

[5] = read-out: CYP2C9 (gene 1559); experiment: LTEA_HepaRG_CYP2C9: Life Technologies and Expression Analysis (LTEA) Assay for CYP2C9 using HepaRG (AID 2283484)
Method in brief: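 Differentiated human HepaRG cells in serum-free induction medium were exposed 48 h to chemicals in 8-point half-log series from 100 uM (0.5% DMSO), in duplicate. CYP2C9 mRNA was measured by qRT-PCR, normalized to ACTB/GAPDH/POLR2A, with bidirectional fitting versus DMSO.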

[6] = read-out: CYP2E1 (gene 1571); experiment: LTEA_HepaRG_CYP2E1: Life Technologies and Expression Analysis (LTEA) Assay for CYP2E1 using HepaRG (AID 2283485)
Description: as §1, with “plate.LTEA_HepaRG_CYP2E1” for “plate.LTEA_HepaRG_CYP2C19”, “LTEA_HepaRG_CYP2E1” for “LTEA_HepaRG_CYP2C19”, “LTEA_HepaRG_CYP2E1,” for “LTEA_HepaRG_CYP2C19,”
as §2

[7] = read-out: CYP4A11 (gene 1579); experiment: LTEA_HepaRG_CYP4A11: Life Technologies and Expression Analysis (LTEA) Assay for CYP4A11 using HepaRG (AID 2283486)
Method in brief: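 Readout is CYP4A11 transcript level by qRT-PCR, normalized to three housekeeping genes and fitted bidirectionally against 0.5% DMSO. Human HepaRG cells were treated 48 h, in duplicate, with an 8-point half-log series topping at 100 uM.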

[8] = read-out: Cytochrome P450 3A4 (Homo sapiens) (UniProt P08684); experiment: LTEA_HepaRG_CYP3A4: Life Technologies and Expression Analysis (LTEA) Assay for CYP3A4 using HepaRG (AID 2283487)
Method in brief: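 CYP3A4 transcript measured by TaqMan qRT-PCR and normalized to three housekeeping genes after 48 h chemical exposure of human HepaRG cells. Top concentration 100 uM, half-log steps, 0.5% DMSO vehicle; gain or loss fitted against DMSO baseline.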

[9] = read-out: DNA damage-inducible transcript 3 (DDIT3), DDIT3 (gene 1649); experiment: LTEA_HepaRG_DDIT3: Life Technologies and Expression Analysis (LTEA) Assay for DNA damage-inducible transcript 3 (DDIT3) using HepaRG (AID 2283488)
Method in brief: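 HepaRG cells, 48 h after plating, exposed 48 h in serum-free induction medium to 8 half-log concentrations up to 100 uM in 0.5% DMSO, in duplicate. DDIT3 mRNA measured by TaqMan qRT-PCR, normalized to ACTB, GAPDH and POLR2A. Fitted bidirectionally against DMSO.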

[10] = read-out: Pro-epidermal growth factor (Homo sapiens) (UniProt P01133); experiment: LTEA_HepaRG_EGF: Life Technologies and Expression Analysis (LTEA) Assay for Epidermal growth factor (EGF) using HepaRG (AID 2283489)
Method in brief: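 EGF transcript measured by Fluidigm TaqMan qRT-PCR with three housekeeping genes for normalization, 48 h after dosing HepaRG cultures in duplicate (top 100 uM, half-log steps, 0.5% DMSO vehicle). Gain or loss relative to DMSO fitted.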

Measured: outcome

Sequence of Cytochrome P450 3A4 (Homo sapiens) (P08684 whole entry, looked up): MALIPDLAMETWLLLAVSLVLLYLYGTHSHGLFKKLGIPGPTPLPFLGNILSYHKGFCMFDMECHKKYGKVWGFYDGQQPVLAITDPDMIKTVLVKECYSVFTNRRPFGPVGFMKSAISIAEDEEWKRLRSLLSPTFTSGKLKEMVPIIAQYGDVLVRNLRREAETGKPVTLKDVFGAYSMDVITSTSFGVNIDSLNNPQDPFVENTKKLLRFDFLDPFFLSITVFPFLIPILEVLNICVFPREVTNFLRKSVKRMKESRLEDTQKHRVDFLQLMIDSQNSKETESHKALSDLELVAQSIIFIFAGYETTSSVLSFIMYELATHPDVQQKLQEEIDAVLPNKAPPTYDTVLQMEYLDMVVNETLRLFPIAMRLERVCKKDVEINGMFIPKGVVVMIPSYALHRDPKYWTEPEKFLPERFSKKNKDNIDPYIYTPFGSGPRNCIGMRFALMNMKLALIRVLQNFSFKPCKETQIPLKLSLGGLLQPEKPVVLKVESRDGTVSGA
Sequence of Cytochrome P450 2C19 (Homo sapiens) (P33261 whole entry, looked up): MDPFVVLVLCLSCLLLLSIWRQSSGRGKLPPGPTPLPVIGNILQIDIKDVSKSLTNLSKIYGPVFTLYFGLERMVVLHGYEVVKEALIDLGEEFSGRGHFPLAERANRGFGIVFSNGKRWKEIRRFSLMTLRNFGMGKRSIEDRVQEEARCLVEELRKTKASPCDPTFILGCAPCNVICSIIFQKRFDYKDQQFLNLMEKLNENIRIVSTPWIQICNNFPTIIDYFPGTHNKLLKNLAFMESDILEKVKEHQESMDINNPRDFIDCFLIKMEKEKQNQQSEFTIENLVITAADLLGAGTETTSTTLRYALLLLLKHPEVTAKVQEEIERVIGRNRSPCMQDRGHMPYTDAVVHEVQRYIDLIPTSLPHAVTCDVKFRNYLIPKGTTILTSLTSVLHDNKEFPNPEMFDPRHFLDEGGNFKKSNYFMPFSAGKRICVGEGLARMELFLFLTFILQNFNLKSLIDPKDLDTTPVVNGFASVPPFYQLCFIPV

O=C(O)c1ccc([N+](=O)[O-])cc1
inactive: [1] | [2] | [3] | [4] | [5] | [6] | [7] | [8] | [9] | [10]
